# Compound activity: PubChem BioAssay, National Center for Advancing Translational Sciences (NCATS)
# N370S GC mod – inhibits or activates N370S mutant glucocerebrosidase. Potency, µM (doses to about 59.4 µM), inactives show at the top dose activity change, negative = inhibition, most hits filed as inhibitors. P04062. N370S GC spleen homogenate, 4MU-glucoside fluorescence. hit rate 0.092% among 330,000. AID 2101;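 further: potency means the concentration at half of the fitted maximal effect; 0% = full enzyme activity and -100% = no enzyme basal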
# GAA glycogen – GAA glycogen-cleavage inhibition or activation | P10253 | recombinant GAA, glycogen substrate, Amplex Red glucose oxidase fluorescence | Potency, µM (top dose mostly 76.4 µM), for the others: at the top dose activity change, negative = inhibition, usual class: inhibitors | hit rate 0.38% among 300,000;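 further: potency means the concentration at half of the fitted maximal effect; 0% = full enzyme reaction and -100% = no-enzyme basal signal; the screen sought inhibitors and activators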
#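 Recombinant human enzyme (4 nM); glycogen substrate; 37 C, 40 min, pH 5.0. Readout: coupled glucose oxidase/Amplex Red fluorescence.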
# GAA inhib – alpha-glucosidase (human) inhibition; P10253; purified human GAA, 4-MU-alpha-glucoside fluorescence; Potency, µM (series often up to 76.9 µM), without a hit: at the highest dose activity change, negative = inhibition, usual class: inhibitors; hit rate 0.005% among 200,000; AID 1466;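 further: potency means the concentration at half of the fitted maximal effect; plate controls were uninhibited enzyme wells for no effect and no-enzyme background for full effect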
#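 Fluorescence at Ex 365/Em 440 nm from 4-methylumbelliferone reported enzyme activity after 20 min at room temperature. Reactions used 4 nM enzyme and 400 uM substrate at pH 5.0; curves fitted with the Hill equation.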
# GLA inh pH 4.5 – alpha-galactosidase A (human) inhibition, pH 4.5 | P06280 | purified enzyme, 4-MU-alpha-Gal fluorescence, pH 4.5 | activity change, negative = inhibition, % at 105 µM | 230,000 tested, under 10 active;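 further: 0% = full activity with enzyme and -100% = basal without enzyme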
# Target sequence (P06280 whole entry, looked up): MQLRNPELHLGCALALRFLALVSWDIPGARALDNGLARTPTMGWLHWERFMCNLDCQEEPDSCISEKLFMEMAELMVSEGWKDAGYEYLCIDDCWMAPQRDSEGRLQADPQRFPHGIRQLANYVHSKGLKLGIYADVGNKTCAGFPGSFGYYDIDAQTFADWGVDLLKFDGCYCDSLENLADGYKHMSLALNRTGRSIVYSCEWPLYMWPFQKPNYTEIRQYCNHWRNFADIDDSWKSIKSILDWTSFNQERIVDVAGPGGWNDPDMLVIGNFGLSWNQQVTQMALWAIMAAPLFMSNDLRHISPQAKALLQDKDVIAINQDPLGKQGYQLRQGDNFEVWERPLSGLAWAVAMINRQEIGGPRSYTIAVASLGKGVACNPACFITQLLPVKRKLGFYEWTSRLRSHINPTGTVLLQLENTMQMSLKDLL
# GAA spleen mod – inhibitors or activators of human alpha-glucosidase in spleen homogenate; P10253; human spleen homogenate, 4-MU-alpha-glucoside fluorescence; Potency, µM (highest dose often 79.9 µM), inactives show at the highest dose activity change, negative = inhibition, actives largely listed as inhibitors; hit rate 0.006% among 240,000; AID 2112;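 further: potency means the concentration at half of the fitted maximal effect; 0% = enzyme with vehicle and -100% = no enzyme basal signal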
#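 Human spleen homogenate (1 ug) incubated with compounds and 1 mM 4-methylumbelliferyl-alpha-D-glucopyranoside in pH 5.0 citrate/phosphate buffer, 37 C, 40 min. Stopped at pH 10; 4-MU fluorescence (Ex 365/Em 440 nm); AC50 by Hill fit.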
# GLA spleen mod – inhibits or activates alpha-galactosidase in human spleen homogenate. AID 2107. hit rate 0.008% among 240,000. P06280. human spleen homogenate, 4MU-alpha-Gal fluorescence, 40 min. Potency, µM (doses to about 80 µM), without a hit: at the highest dose activity change, negative = inhibition, hits mostly inhibitors;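 further: potency means the concentration at half of the fitted maximal effect; 0% = enzyme with vehicle and -100% = no enzyme basal signal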
#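 Spleen homogenate 1 ug + cpd (titration) + 4-MU-alpha-D-galactopyranoside 1 mM; 37C 40 min; 50 mM citrate/phosphate pH 5.0, 0.01% Tween-20; stop pH 10; fluorescence 365/440; AC50 via Hill.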
# The depositor's hits bear a star; ? = inconclusive; . = not tested or not shown; [ ] = remark or other dose. Shown are actives, neighbours in structure and some others; about 0.43% of the full set was active somewhere. The call rests on the fitted dose curve; in most records, active means well fitted curve in the direction sought with a large enough effect; inconclusive means small, poorly fitted or top-dose-only effect, or another doubt; inactive means no such curve, though single readings can be large; an effect the other way counts as inactive or inconclusive.
SMILES,N370S GC mod,GAA glycogen,GAA inhib,GLA inh pH 4.5,GAA spleen mod,GLA spleen mod
CCC(=Nc1ccccc1OC)C1=C(O)CC(c2ccccc2)CC1=O (configuration not stated),-5%,-1%,2%,-13,1%,-3%
Cc1cc(C)cc(NC(=O)CCN2C(=O)c3ccccc3Sc3ncccc32)c1,.,-20%[76.3 µM],.,.,.,.
COc1ccc(C2/C=C\CN(C(=O)C3CCCCC3)C(Cc3ccccc3)C(=O)N2Cc2ccc(F)cc2)cc1 (configuration not stated),-3%,.,.,.,-7%,1%
C=C(C)c1cccc(C(C)(C)NC(=O)Nc2ccc(C(N)=O)cc2)c1,-2%,5%,0%,3,3%,2%
CNC(=O)CN1C(=O)c2cccc3cccc1c23,3%,6%,-1%,-1,-13%,-11%
CCOc1ccc(N(CC(=O)NC2CCCC2)S(=O)(=O)c2c(C)[nH]c(=O)[nH]c2=O)cc1,7.9µM*,-1%,-2%,5,-11%,-18%
Cc1ccc(CNC(=O)CN(c2cc(C)cc(C)c2)S(=O)(=O)c2c(C)[nH]c(=O)[nH]c2=O)cc1,.,-13%[76.3 µM],.,.,.,.
OCCNc1nc(Nc2ccccc2)nc2ccccc12,6%,1%,-6%,-1,-1%,4%
Oc1ccccc1N=Cc1c(O)ccc2oc3c(c12)CCCC3,7%,5.6µM*,.,-2,3%,-1%
C=CCc1cc(/C=C/c2nc(O)c([N+](=O)[O-])c(=O)[nH]2)cc(OC)c1O,-13%,11µM*,?,-11,-26%,-2%
COc1ccccc1CNc1n[nH]c(NCc2ccccc2OC)n1,-2%,25µM*,-11%,-6,5%,6%
Cc1nnsc1C(=O)NNS(=O)(=O)c1cc(C(F)(F)F)cc(C(F)(F)F)c1,9%,?,4%,-6,7%,6%
C[C@@H](Oc1ccc(Oc2cnc3ccc(Cl)cc3n2)cc1)C(=O)O,3%,.,.,-11,-1%,15%
COc1ccccc1-c1ccc2ncnc(N3CCNCC3)c2c1,?,.,.,.,-5%,3%
COC(=O)[C@H](CC(C)C)NC(=O)c1ccc(NC[C@@H](N)CS)cc1-c1cccc2ccccc12,3%,.,.,.,-4%,-19%
CCOc1ccc(NC(=S)NNC(=O)c2ccc(Br)cc2)cc1,-12%,40µM*,-5%,3,1%,-1%
CCNc1ccc(C(=O)O)cc1N,-6%,?,2%,-16,2%,2%
CN=c1scc(C)n1/N=C/c1ccc(O)c(O)c1O,.,11µM*,-14%,-6,-14%,-7%
COc1cc(CN2CCN(c3cccc(C)c3C)CC2)cc(OC)c1O,-3%,28µM*,-9%,4,-16%,-25%
Cc1ccc2c(c1)N(C(=O)N1CCC(C(=O)NCc3ccccc3C)CC1)CC(C)O2 (configuration not stated),.,10%[76.3 µM],.,.,.,.
O=C(NCc1cccs1)Nc1cccs1,-13%,4µM*,-3%,1,-5%,2%
COCCNc1nc(-c2ccccc2Cl)nc2ccccc12,7.9µM*,.,.,.,-5%,-7%
CCOc1ccccc1CNc1ccc(O)cc1,5.6µM*,?,-4%,-2,4%,5%
Nc1[nH]ncc1-c1ccc(Cl)cc1,-2%,-18%,-8%,1,.,15%
CCOc1ccc(N2Nc3n[nH]c(N)c3N2)cc1,-11%,22µM*,-8%,-4,-14%,-2%
SMILES,N370S GC mod,GAA glycogen,GAA inhib,GLA inh pH 4.5,GAA spleen mod,GLA spleen mod
CCc1ccc(CNCc2c(C(=O)O)n(Cc3ccc(C)cc3)c3cc(C)ccc23)cc1,.,-7%[76.3 µM],.,.,.,.
Oc1ccc(-c2csc(-c3ccccc3)n2)cc1O,6%,11µM*,-2%,-3,-8%,-3%
COc1ccc(C(=O)c2ccccc2)c2c(O)ccc(C(=O)c3ccccc3)c12,5%,-3%,-5%,5,5%,6%
C[C@H](NC(=O)Cc1cc(F)cc(F)c1)C(=O)N[C@@H](C(=O)OC(C)(C)C)c1ccccc1,-3%,.,.,.,0%,-3%
Cc1ccc(Nc2c(-c3ccsc3)nc3c(C)cccn23)cc1,.,11µM*,.,.,.,.
Cc1ccc(CNc2nc(C)nc3sc4c(c23)CCC4)cc1,13%,1%,-4%,-2,0%,-8%
Cc1ccc(NC(=O)CCCc2nnc3n(C)c(=O)c4sccc4n23)cc1F,.,-15%[76.3 µM],.,.,.,.
CCOc1cc(CNc2ccc(N(C)C)cc2)cc(Br)c1OCC(=O)NC(C)(C)C,-8%,20µM*,?,-27,-6%,-19%
COc1ccc(Cl)cc1NC(=S)N(CCCN1CCOCC1)Cc1cn(C)c2ccccc12,6.3µM*,-20%,-8%,-9,4%,-1%
Cc1ccc(/C=N\Nc2nc3ccc(Cl)cc3[nH]2)o1,-4%,6.3µM*,9%,2,3%,1%
O=C(COc1ccccc1C(=O)N/N=C\c1ccc(O)c(O)c1)N/N=C/c1ccc(O)c(O)c1,-3%[12.8 µM],3.1µM*,-6%,-5,-21%,-8%
CC(=O)n1cc(N(C(=O)CCl)c2ccc(Cl)cc2)c2ccccc21,16µM*,-9%,.,-8,0%,6%
Cc1ccc(Nc2nc3c([nH]2)c(=O)n(C)c(=O)n3C)cc1,9%,20µM*,8%,-5,-19%,13%
COC(=O)c1c(C)nn(-c2ccc(F)cc2)c1-n1cccc1,.,5%[76.3 µM],.,.,.,.
CC1(C)C(c2cccs2)=[N+]([O-])C2(CCCCC/C2=N\NC(N)=S)N1O (configuration not stated),4%,18µM*,4%,4,-2%,-1%
Clc1ccc(-c2nc3ccccn3c2Nc2ccc3c(c2)OCCO3)s1,.,10µM*,.,.,.,.
Cc1ccc(S(=O)(=O)N2CCN(CC(=O)N/N=C\c3ccc(O)c(O)c3)CC2)cc1,-20%,6.3µM*,.,4,?,-18%
NOCc1ccccc1,-1%,.,.,.,-7%,4%
Oc1cc2c(cc1O)[C@@H](c1ccccc1)CNCC2,13%,1.8µM*,3%[15.4 µM],7,4%,4%
CC(C)(CCCCCCCCCCC(C)(C)CC(=O)O)CC(=O)O,0%,.,.,.,-5%,0%
CC(=O)NC(=S)Nc1ccc(NC(=S)NC(=O)c2cccs2)cc1,8%,-6%[76.3 µM],.,.,.,.
CN(C)S(=O)(=O)c1cc(NC(=O)CN2CCN(c3ccc(O)cc3)CC2)ccc1Cl,-7%,7.1µM*,-18%,5,.,-9%
COc1ccc(CCN2C(=O)CC(Nc3ccc(N4CCOCC4)cc3)C2=O)cc1OC (configuration not stated),-9%,16µM*,-1%,8,-5%,0%
